The source of these data is PubChem BioAssay (Tox21).

Unmarked numbers belong to inactive results. Calls of active or inactive are those of the source. Calls follow the shape of the dose curve; as a rule, active = well fitted activation curve with a large enough effect in the repeat runs; inconclusive = weak or mixed curves; inactive = flat fitted curve, though single readings scatter.
% is scaled to controls: 0 for no effect and ±100 for the full control effect; potency is read from the fitted curve at half-maximal effect.

The experiment is described as follows: A CellTox Green Cytotoxicity Assay to monitor cytotoxicity in HEK293 cells - 0 hour (AID 1224869). Also: nearly all actives have a fitted effect of over 50% in size. Conditions: CellTox Green fluorescence; series mostly up to 76.8 µM; cytotoxicity: at the top concentration. From the text:
National Center for Advancing Translational Sciences [NCATS]
NIH Chemical Genomics Center [NCGC]
U.S. Environmental Protection Agency [EPA]
National Institutes of Environmental Health Sciences [NIEHS]
National Toxicology Program [NTP]
Cell-based models are critical for drug discovery. Determining the natural cytotoxic effects resulting from test compounds is an essential research activity. A CellTox Green Cytotoxicity Assay to monitor cytotoxicity in real time of continues cell culture during 40 hours of the compound treatment was used to screen Tox21 10K library compounds in Hek293 cells. CellTox Green Cytotoxicity Assay is a nonlytic, homogeneous, biofluorescent method to measure cytotoxicity in cell culture after experimental manipulation. The assay system uses a proprietary asymmetric cyanine dye that is excluded from viable cells but preferentially stains the dead cell's DNA. […] Viable cells produce no appreciable increases in fluorescence. Therefore, the fluorescence signal produced by the binding interaction with dead cell DNA is proportional to cytotoxicity.
The mixture of Hek293 cell suspension and reagents were dispensed at 600cells/6 ul/well in 1536-well tissue culture treated black solid bottom plates using a Multidrop dispenser. After the assay plates were incubated at a 37 C/5% CO2 incubator for 5 hours, 23 nL of compounds dissolved in DMSO, positive and negative controls was transferred to the assay plate by a pintool work station. The plates were incubated at 37 C for 40 hours. The fluorescence intensity were measured at 0h, 8h, 16h, 24h, 32h and 40h time points using ViewLux plate reader during compound treatment.
As for `CCCCCCCC/C=C\CCCCCCCC(=O)OC(CO)CO`, the “cytotoxicity” value was -2.7%. Same read-out and setting: as for `Cc1cc(OI)c(C(C)C)cc1-c1cc(C(C)C)c(OI)cc1C`, the figure is -5.01% [at 35.3 µM].

As to `Cc1c(C(=O)NN2CCCCC2)nn(-c2ccc(Cl)cc2Cl)c1-c1ccc(Cl)cc1`, the “cytotoxicity” value is -7.43% [at 35.3 µM]. Turning to `CCOc1cc(N)c(Cl)cc1C(=O)NCC1CN(Cc2ccc(F)cc2)CCO1` (stereo not given), the “cytotoxicity” value is 4.29% [at 35.3 µM]. For `Cc1cc(O)c(C(C)C)cc1Cl`, the Potency entry is “inactive”.

For the molecule `CCOC(=O)OCC`, the “cytotoxicity” value is 2.78%. The same measure, in the same setting: as for `c1ccc(COCc2ccccc2)cc1`, the figure is -0.874%; as for `CO[C@H]1C=CO[C@@]2(C)Oc3c(C)c(O)c4c(O)c(c5c(c4c3C2=O)=NC2(CCN(CC(C)C)CC2)N=5)NC(=O)/C(C)=C\C=C/[C@H](C)[C@H](O)[C@@H](C)[C@@H](O)[C@@H](C)[C@H](OC(C)=O)[C@@H]1C`, -10.8%. Same read-out and setting: as for `Cc1cc2nc3ccc(=[N+](C)C)cc-3sc2cc1N`, the figure is -15.8% [at 35.3 µM]; as for `CCc1cccc(N(C)C(N)=Nc2cccc3ccccc23)c1`, 1.8% [at 35.3 µM]. On the same count and under the same terms, as for `CC(C)CCCC(=O)O`, the figure is -0.771%; as for `NC(=O)Cn1c(=O)cc(CCN2CCN(c3nccc4sccc34)CC2)c2ccc(F)cc21`, 0.829%. Regarding `O=C(O)c1c(O)c(-c2ccccc2)nc2ccccc12`, the “cytotoxicity” value is -1.99% [at 35.3 µM].

In the case of `CC(CCO)CCc1ccccc1` (stereo not given), the “cytotoxicity” value was -2.98%. `C/C=C/C=C/CCCCCCCO`: the “cytotoxicity” value was 0.217%.

On to `CC(=O)OCC(=O)[C@@]12OC(C)(C)O[C@@H]1C[C@H]1[C@@H]3C[C@H](F)C4=CC(=O)C=C[C@]4(C)[C@@]3(F)[C@@H](O)C[C@@]12C`, for which the “cytotoxicity” value was -4.29% [at 35.3 µM]. For the molecule `C=CC(C)(O)CCCC(C)CCCC(C)CCCC(C)C` (stereo not given), the “cytotoxicity” value was -0.255%. On the same count and under the same terms, as for `CCCCCCCCCCCC(=O)[O][Sn]([CH2]CCC)([CH2]CCC)[O]C(=O)CCCCCCCCCCC`, the figure is 5.1% [at 35.3 µM]; as for `CCC(C(=O)OCCN(CC)CC)c1ccccc1` (stereo not given), -2.28% [at 35.3 µM]; as for `O=Cc1c(Cl)cccc1Cl`, -5.89%. Still for that read-out and setting: as for `CC(=O)N(c1onc(C)c1C)S(=O)(=O)c1ccc(N)cc1`, the figure is -0.315% [at 35.3 µM]; as for `C/C(=N/NC(=O)c1ccncc1)C(=O)O`, 11.3% [at 35.3 µM]. For `O=C(OCCOCCO)c1ccccc1Nc1cccc(C(F)(F)F)c1`, the “cytotoxicity” value is -1.99% [at 35.3 µM]. Still for that read-out and setting: as for `O=C(Nc1ccccc1)Nc1ccccc1`, the figure is 2.59%. Consider `CCOC(=O)c1ccccc1C`, for which the “cytotoxicity” value was 0.0633%. Still for that read-out and setting: as for `C[N+](C)(C)CCOC(N)=O`, the figure is -0.996% [at 35.3 µM]; as for `COC(=O)c1cc(S(N)(=O)=O)ccc1OC`, 0.561% [at 35.3 µM]. For `CCC(C)(C)C1CCC(O)CC1` (stereo not given), the “cytotoxicity” value is 0.962%. `CC1CC(O)CC(C)(C)C1` (stereo not given): the “cytotoxicity” value was 0.298%.

With `CC(C)(C)C(=O)C(Oc1ccc(Cl)cc1)n1ccnc1` (stereo not given), the “cytotoxicity” value was -0.841% [at 35.3 µM].

Turning to `CN1Cc2cc(C(=O)N3CCC(C4CCNCC4)CC3)ccc2N[C@@H](CC(=O)O)C1=O`, the “cytotoxicity” value was -1.3% [at 35.3 µM]. On to `Nc1ccc(C(=O)OCCCOC(=O)c2ccc(N)cc2)cc1`, for which the “cytotoxicity” value is -6.1%. On the same count and under the same terms, as for `CCCCCCOC(=O)C(C)C`, the figure is 0.239%. Still for that read-out and setting: as for `CCCOc1ccc(S(=O)(=O)N2CCN(CC)CC2)cc1-c1nc2c(CC)n(Cc3ccccn3)nc2c(=O)[nH]1`, the figure is -6.29%. For `CCCCCCCCCCCCCCC[C@H](O)[C@@H](N)CO`, the Potency is 19 µM (active).

Regarding `Nc1ccc(S(=O)(=O)O)cc1`, the “cytotoxicity” value is 1.85%. As to `O=S(=O)(c1ccccc1)c1ccc(Cl)cc1`, the “cytotoxicity” value is -5.87%.

Consider `CO[C@@]12[C@H](COC(N)=O)C3=C(C(=O)C(C)=C(N)C3=O)N1C[C@@H]1N[C@@H]12`, for which the “cytotoxicity” value is 12.3% [at 35.3 µM]. Same read-out and setting: as for `CC1C2CC(CC2C2CCCC(O)C2)C1(C)C` (stereo not given), the figure is 0.293%; as for `Nc1nccs1`, 21.9%.
